Compounds without any hit were thinned out: in the full panel of roughly 83,000, 20% have a hit.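 Single-concentration screen, 48 h exposure, 96-well plates. Endpoint: percent growth. Below 10 = active.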 Values without a mark were called inactive. Activity calls are given as the source filed them.
Legend:
Assay in all cases: NCI-60 one-dose screen, 48 h (100 = growth as untreated, 0 = no growth, -100 = all killed)
Settings in all cases: 10 µM unless noted
T-47D breast = system: T-47D breast
BT-549 breast = system: BT-549 breast
MDA-MB-435 melanoma = system: MDA-MB-435 melanoma
SW-620 colon = system: SW-620 colon
MCF7 breast = system: MCF7 breast
HCT-116 colon = system: HCT-116 colon
HCC-2998 colon = system: HCC-2998 colon
KM12 colon = system: KM12 colon

SMILES	growth (T-47D breast)	growth (BT-549 breast)	growth (MDA-MB-435 melanoma)	growth (SW-620 colon)	growth (MCF7 breast)	growth (HCT-116 colon)	growth (HCC-2998 colon)	growth (KM12 colon)
C=CN(C(=O)N1CCN(c2cc3c(cc2F)c(=O)c(C(=O)O)cn3C2CC2)CC1)c1nc(-c2ccc(C)cc2)cs1	36.3%	11.9%	22.1%	20.8%	7.94% (active)	10.9%	39%	21.9%
C[C@@H]1N=C(c2ccc(Cl)cc2Cl)Nc2nc3ccccn3c2C1=O	64.3%	55.6%	-16.6% (active)	25.2%	16.8%	28.1%	75.4%	23.8%
CCN(CC)c1ccc(/C=N/NC(=O)c2ccccc2Nc2ccnc(C(F)(F)F)c2)c(O)c1	22.3%	38.5%	29.3%	37.3%	20.4%	27.7%	76.7%	31.4%
C=C(C)[C@@H]1CC[C@]2(COCCCNCCCN)CC[C@]3(C)[C@H](CC[C@@H]4[C@@]5(C)CC[C@H](OCCCN)C(C)(C)[C@@H]5CC[C@]43C)[C@@H]12	-65.2% (active)	99.6%	-91.2% (active)	-80.8% (active)	-77.9% (active)	-82.5% (active)	-24.8% (active)	-89.8% (active)
CCCCCCCCCCCCCCCCCCOc1ccccc1CC(=O)OCC[N+]1(C)CCCCC1	66.9%	58%	57%	68.3%	51.1%	30.2%	40.3%	86.5%
O=C(O)c1cc2ccccc2s1	91.9%	108%	104%	103%	111%	105%	107%	108%
CCCCCCCCNC(=O)[C@@H](N)CSCOC(C)=O	96.1%	111%	19.1%	84.6%	108%	92.7%	101%	38.1%
CC/C(=C(/c1ccc(Cl)cc1)c1ccc(OCCN(CC)CC)cc1)c1ccc(OC)cc1	39.1%	67.7%	69.1%	40.2%	13.7%	34.2%	54.7%	35.1%
COc1ccc(S(=O)(=O)NC2c3ccccc3CC2O)cc1OC (stereo unspecified)	105%	112%	105%	100%	97.3%	104%	99.8%	101%
N#Cc1c(-c2ccc(F)cc2)cc(-c2cccc(Cl)c2)[nH]c1=O	59.9%	54.6%	77.1%	104%	54.5%	67.1%	94.2%	56.1%
CCOC(=O)/C(=C/c1ccc([N+](=O)[O-])cc1)C(=O)c1ccccc1	41.9%	6.8% (active)	28.1%	6.12% (active)	22.7%	-8.58% (active)	47.7%	29.5%
COC(=O)[C@@H](Cc1c[nH]c2ccccc12)NC(=O)[C@H](Cc1ccccc1)NCc1ccncc1	93.2%	96.5%	113%	104%	110%	87.4%	112%	96.5%
COC(=O)c1nc(-c2ccccc2)oc1S(=O)(=O)N1CCN(c2ccc(OC)cc2)CC1	59%	76.6%	77.2%	41.4%	45.4%	60.9%	104%	86.2%
O=C(CN1C(=O)c2ccccc2S1(=O)=O)Nc1nc(-c2cc3ccccc3oc2=O)cs1	98.7%	105%	104%	103%	96.6%	104%	102%	101%
Cn1ccnc1C(=O)/C=C/c1ccc(C(=O)Nc2c(F)c(F)c(F)c(F)c2F)cc1	9.11% (active)	22.4%	48.7%	-14.3% (active)	13%	-21.5% (active)	-4.74% (active)	-58.7% (active)
COc1cc(OCc2cccc(-c3ccc4c(c3)OCCO4)c2C)cc(OC)c1C=O	10.1%	56.6%	52.9%	70.2%	22.6%	44.1%	70.3%	78.9%

SMILES	growth (T-47D breast)	growth (BT-549 breast)	growth (MDA-MB-435 melanoma)	growth (SW-620 colon)	growth (MCF7 breast)	growth (HCT-116 colon)	growth (HCC-2998 colon)	growth (KM12 colon)
Cc1c(-c2cnc3ccc(Cl)cc3c2C(=O)O)nnn1-c1ccc(Cl)cc1	88%	82%	105%	112%	98.5%	76.7%	102%	109%
CCOC(=O)c1c(Nc2nc3ccccc3s2)sc2c1CCC(=O)C2	37%	13.5%	82.6%	19.4%	39.3%	11.4%	104%	47.7%
COc1ccc(/C=C2/CCc3cc4ccc(OC)cc4[o+]c32)c(O)c1	67.2%	96.2%	2.85% (active)	11.9%	48.1%	-64.1% (active)	64.3%	45.4%
Cc1[nH]c(C(=O)Nc2ccccc2OC2CCNC2)c(Cl)c1Cl (stereo unspecified)	83.2%	88%	86.4%	79.8%	67.3%	42.8%	94.4%	84.2%
COc1ccc2c(O)cc3c(c2c1)[C@H](CCl)CN3C(=O)c1cc2cc(NC(=O)CCN3CCOCC3)ccc2[se]1	-21.4% (active)	-72.8% (active)	-67.5% (active)	-41.4% (active)	-48% (active)	-55.1% (active)	-88.3% (active)	-57.4% (active)
Cn1cc(-c2ccc3c(Nc4cccc(NC(=O)Nc5cccc(F)c5)c4)ncnc3c2)cn1	21.5%	47.4%	57.8%	57.7%	22.1%	25.5%	83.3%	20.4%
N#CSCc1cc(Cl)c(CSC#N)cc1Cl	90%	39.7%	34.9%	20.6%	24.5%	34.7%	97%	85.5%
COc1ccc(-c2nc3cc(C(=O)NC4CCCCC4)ccc3n2C2CCCCC2)cc1	87.6%	94.9%	99.4%	101%	85.2%	87.1%	91.8%	68.6%
COc1ccc(NC(=O)c2ccc(NC3=C(c4ccc(Cl)cc4)C(=O)NC3=O)cc2)cc1	62.3%	82.1%	95.3%	103%	83.5%	88.9%	97.6%	80.9%
O=C1/C(=C/c2ccc(Br)cc2)COc2ccc(O)cc21	80.6%	79.2%	75.6%	1.35% (active)	9.07% (active)	16.9%	89.8%	26.8%
COc1ccc(N/N=C/c2ccc3c(c2)Sc2ccccc2N3C)cc1	51.9%	96.1%	17.6%	27.1%	32.3%	53.6%	85%	16.9%
COc1ccc(/C=C/C(=O)c2ccc(-n3cc(CN4CCN(c5cc6c(cc5F)c(=O)c(C(=O)O)cn6C5CC5)CC4)nn3)cc2)cc1	78.6%	65.8%	22.2%	32.8%	13.2%	-31.3% (active)	44%	42.6%
Nc1c(C(=O)c2ccc(Cl)cc2)sc(Nc2ccccc2)c1-c1nc2ccccc2s1	11.8%	55.2%	16.7%	39.3%	43.9%	13.9%	67.5%	16.1%
CCCCCCC/C=N/NC(=O)c1ccc(-n2cc(-c3ccccc3)nn2)cc1	95.4%	82.1%	90.8%	95.6%	85.9%	97.5%	88%	86.8%
O=C(Nc1ncc(Cc2ccccc2)s1)c1ccc2c(c1)OCCO2	36%	36.1%	-4.27% (active)	35.2%	10.8%	9.23% (active)	13.3%	9.34% (active)
CC(=O)[C@H]1CC[C@]2(C)[C@@H]1CC[C@@H]1[C@@]3(C)C/C(=C/c4cccnc4)C(=O)C(C)(C)[C@@H]3CC[C@]12C	13.6%	50.6%	75.1%	61.9%	34.8%	33.2%	99.9%	49.1%

From PubChem BioAssay (NCI)
